Drawing on ChEMBL document CHEMBL3433997, “St. Jude Leishmania screening dataset” (2016), this text covers inhibition for 40 compounds.

Broadly, the inhibition is the drop in the measured response relative to a control, in per cent.

Solute carrier family 2, facilitated glucose transporter member 1 (Homo sapiens), sequence (P11166 whole entry): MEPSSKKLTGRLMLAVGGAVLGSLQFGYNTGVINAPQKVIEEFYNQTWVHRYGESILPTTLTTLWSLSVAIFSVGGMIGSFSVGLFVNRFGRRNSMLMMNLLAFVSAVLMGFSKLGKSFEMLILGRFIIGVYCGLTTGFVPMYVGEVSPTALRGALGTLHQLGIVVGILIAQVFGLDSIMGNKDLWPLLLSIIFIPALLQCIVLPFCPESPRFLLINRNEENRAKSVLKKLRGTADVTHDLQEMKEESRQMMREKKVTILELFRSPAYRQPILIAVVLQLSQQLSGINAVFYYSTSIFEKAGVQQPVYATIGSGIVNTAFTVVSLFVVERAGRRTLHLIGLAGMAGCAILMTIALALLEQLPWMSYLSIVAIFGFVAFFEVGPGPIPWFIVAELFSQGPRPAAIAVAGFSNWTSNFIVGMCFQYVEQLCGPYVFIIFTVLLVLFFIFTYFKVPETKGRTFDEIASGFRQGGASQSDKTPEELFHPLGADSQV

One assay addresses Solute carrier family 2, facilitated glucose transporter member 1 (Homo sapiens) (UniProt P11166). The assay can be described thus: ST_JUDE_LEISH: Cytotoxicity at 2uM final concentration against transgenic Leishmania Mexicana promastigotes LmGLUT1 that are glucose transport deficient and complemented with the human glucose transporter GLUT1. Activity is measured by DNA content using SYBR green in vitro. It counts as functional.
Regarding `CCN(CC)CCCCCNc1c2ccc(Cl)cc2nc2ccc(OC)cc12`, the inhibition amounted to 2.17%.
`CN(C)CCOc1ccc(N2CCN(CCCCNC(=O)c3ccc(/C=C/c4cc(Cl)cc(Cl)c4)cc3)CC2)cc1`: the inhibition is -0.63%.
Still for that read-out and setting: the result for `CO/C(=C\C=C\c1cc2cc(Cl)c(Cl)cc2[nH]1)C(=O)NCCCCN1CCN(c2ccccc2OC)CC1` reads 3.1%.
For the compound `O=C(NC1CCN(Cc2ccc(Cl)cc2)CC1)c1cn(-c2ccccc2)nc1-c1cccnc1`, the inhibition amounted to 1.12%.
With `Cc1ccc2c(=O)c3cc(C)ccc3[nH]c2c1`, the inhibition came out at 3.4%.
`Cc1nc(-c2cccc(Nc3nccc(NCC(O)c4ccccc4)n3)c2)cs1` (stereo not given): the inhibition was found to be 1.43%.
On the same count and under the same terms, the result for `Cc1[nH]c(C)c(-c2ccc(-c3cccc(C(F)(F)F)c3)nc2)c(=O)c1Br` reads 9.61%; that for `Cc1cccn2c(=O)c3cc(C(=O)NC4CCCCC4)c(=N)n(CCCn4ccnc4)c3nc12`, -2.65%.
Consider `O=C(N[C@@H](Cc1ccccc1)C(=O)NC1CCCc2ccccc21)c1ccc(O)c(-c2ccc(Cl)c(Cl)c2)c1` (stereo not given in full), for which the inhibition worked out at 0.59%.
Still for that read-out and setting: the result for `O=C(NCC(CCN1CCC(c2c[nH]c3ccccc23)CC1)c1ccccc1)Nc1ccc(Cl)c(Cl)c1` (stereo not given) reads 5.74%; that for `CCN(CC)CCN(Cc1ccc(-c2ccc(C(F)(F)F)cc2)cc1)C(=O)Cn1c(CCc2cccc(F)c2F)nc(=O)c2ccc(C)cc21`, 0.88%.
In the case of `Cc1noc(C)c1-c1cccc(CNCc2cccc(-c3ccc(-c4nc5ccccc5[nH]4)s3)c2)c1`, the inhibition was 8.57%.
As for `C[C@H](NC(=O)C1CCCC1)C(=O)Nc1ccc(-c2ccc(-c3nc4cc(C(F)(F)F)ccc4[nH]3)cc2)cc1`, the inhibition was determined as 2.17%.
Consider `COc1ccccc1CCCN1C(=O)C(c2ccccc2)(c2ccccc2)N=C1N`, for which the inhibition is 4.43%.
On the same count and under the same terms, the result for `O=C(NC1CCCCN(Cc2ccccc2O)C1)c1ccc(-c2ccccc2)cc1` (stereo not given) reads 2.73%.
The same measure, in the same setting: the result for `Cc1cc(NC2CCN(Cc3ccccc3)CC2)nc(NCCCCc2ccccc2)n1` reads 23.4%; that for `ON=C1CCc2cc(-c3[nH]c(-c4cccc(OCCNCc5ccc(F)cc5)c4)nc3-c3ccncc3)ccc21`, 16.7%; that for `COc1ccc2c(NN=Cc3cccc(F)c3)ccnc2c1`, 2.99%.
Still for that read-out and setting: the result for `COc1ccc(NC(=O)C2c3ccccc3C(=O)N(C3CCCC3)C2c2cccs2)c(OC)c1` (stereo not given) reads 1.15%; that for `c1cc(CN2CCN(c3ccncc3)CC2)cc(-c2ccc(-c3nc4ccccc4[nH]3)cc2)c1`, 8.29%; that for `Cc1ccc(CON2C(N)=NC(N)=NC2(C)C)c(Cl)c1.Cc1ccc(CON2C(N)=NC(N)=NC2(C)C)cc1Cl`, 2.94%.
In the case of `O=C(Nc1cccc(Cl)c1Cl)N1CCc2cc3nccc(N4CCN5CCC[C@H]5C4)c3cc21`, the inhibition was -0.2%.
Still for that read-out and setting: the result for `CC(C)Cc1cn(-c2nc(-c3nc4ccccc4[nH]3)cs2)c2ccncc12` reads 4.69%.
Turning to `COc1ccc(NC(=O)c2ccc3cc4ccccc4cc3c2)cc1N1CCN(C)CC1`, the inhibition turned out to be 0.49%.
Still for that read-out and setting: the result for `O=C(COc1ccccc1)NC1CCN(c2ccnc3cc(Cl)ccc23)C1` (stereo not given) reads 0.14%; that for `O=C(/C=C/c1cccc(Br)c1)NCCCCCN1CCC(c2c[nH]c3ccccc23)CC1`, 3.71%; that for `COc1cc(Cc2cnc3nc(N)nc(N)c3c2C)cc(OC)c1OC`, 1.29%.
In the case of `COc1ccc2ncc(F)c(CCN3CC(O)C(CNCc4ccc5ccccc5c4)C3)c2n1` (stereo not given), the inhibition was 15.5%.
Still for that read-out and setting: the result for `COCCN1CCN(Cc2ccc(-c3ccc(-c4nc5cc(F)ccc5[nH]4)cc3)cc2)CC1` reads 6.74%; that for `CCCNC[C@@H](O)[C@H](Cc1ccccc1)NC(=O)c1cc2c3c(c1)c(CC)cn3CCS(=O)(=O)N2C`, -2.56%; that for `CCN(CC)CCNC(=O)c1ccc(Nc2ncc([N+](=O)[O-])c(Nc3ccccc3OC)n2)cc1`, 4.77%.
Still for that read-out and setting: the result for `CCCCCCOc1ccc(/C(N)=N\Cc2ccccc2)c2c1CCCC2` reads 2.62%.
Take `C[C@@H](C(=O)N1CCOCC1)N1CC[C@H](NS(=O)(=O)c2ccc3ccnc(N)c3c2)C1=O`: the inhibition is -1.02%.
The same measure, in the same setting: the result for `Cc1cccc2nc(-c3cccc(-c4cccc(NC(=O)Cc5c[nH]cn5)c4)c3)[nH]c12` reads 1.54%; that for `CNC(=O)c1cnc(Nc2ccc(OCC(O)CN(C)C)cc2)nc1Nc1cccc([N+](=O)[O-])c1` (stereo not given), 3.44%.
Turning to `O=C(/C=C/c1ccc(Cl)c(Cl)c1)NC1CCN(CCCNC(=O)c2cccc(Cl)c2)CC1`, the inhibition was 6.07%.
For the compound `CCOc1ccc(Nc2cc(C)nc(Nc3ccc(OCC)cc3)n2)cc1`, the inhibition worked out at 0.78%.
Same read-out and setting: the result for `O=C(Nc1cccc(-c2cccc(-c3ccc(F)cc3)n2)c1)c1ccc([N+](=O)[O-])o1` reads 9.83%; that for `COc1ccccc1C1CCN(C2CCC(NC(=O)/C=C/c3ccc(C(F)(F)F)cc3F)CC2)CC1` (stereo not given), 0.47%.
For the compound `Cc1cc(Nc2ccc(Cl)cc2)n2nc(C(F)(F)F)nc2n1`, the inhibition was determined as 0.02%.

Another assay concerns the target Hexose transporter 1 (Plasmodium falciparum) (UniProt O97467). The assay can be described thus: ST_JUDE_LEISH: Cytotoxicity at 2uM final concentration against transgenic Leishmania Mexicana promastigotes LmPfHT that are glucose transport deficient and complemented with the Plasmodium falciparum hexose transporter. Activity is measured by DNA content using SYBR green in vitro. It counts as functional.
As to `CCN(CC)CCCCCNc1c2ccc(Cl)cc2nc2ccc(OC)cc12`, the inhibition came to 1.26%.
Turning to `CN(C)CCOc1ccc(N2CCN(CCCCNC(=O)c3ccc(/C=C/c4cc(Cl)cc(Cl)c4)cc3)CC2)cc1`, the inhibition was 0.08%.
On to `CO/C(=C\C=C\c1cc2cc(Cl)c(Cl)cc2[nH]1)C(=O)NCCCCN1CCN(c2ccccc2OC)CC1`, for which the inhibition is 2.16%.
Consider `O=C(NC1CCN(Cc2ccc(Cl)cc2)CC1)c1cn(-c2ccccc2)nc1-c1cccnc1`, for which the inhibition was found to be 0.95%.
Still for that read-out and setting: the result for `Cc1ccc2c(=O)c3cc(C)ccc3[nH]c2c1` reads 0.93%.
Same read-out and setting: the result for `Cc1nc(-c2cccc(Nc3nccc(NCC(O)c4ccccc4)n3)c2)cs1` (stereo not given) reads 0.76%; that for `Cc1[nH]c(C)c(-c2ccc(-c3cccc(C(F)(F)F)c3)nc2)c(=O)c1Br`, 8.1%.
As to `Cc1cccn2c(=O)c3cc(C(=O)NC4CCCCC4)c(=N)n(CCCn4ccnc4)c3nc12`, the inhibition is -2.23%.
Consider `O=C(N[C@@H](Cc1ccccc1)C(=O)NC1CCCc2ccccc21)c1ccc(O)c(-c2ccc(Cl)c(Cl)c2)c1` (stereo not given in full), for which the inhibition was determined as 0.41%.
The same measure, in the same setting: the result for `O=C(NCC(CCN1CCC(c2c[nH]c3ccccc23)CC1)c1ccccc1)Nc1ccc(Cl)c(Cl)c1` (stereo not given) reads 2.72%.
Same read-out and setting: the result for `CCN(CC)CCN(Cc1ccc(-c2ccc(C(F)(F)F)cc2)cc1)C(=O)Cn1c(CCc2cccc(F)c2F)nc(=O)c2ccc(C)cc21` reads 1.15%; that for `Cc1noc(C)c1-c1cccc(CNCc2cccc(-c3ccc(-c4nc5ccccc5[nH]4)s3)c2)c1`, 3.74%; that for `C[C@H](NC(=O)C1CCCC1)C(=O)Nc1ccc(-c2ccc(-c3nc4cc(C(F)(F)F)ccc4[nH]3)cc2)cc1`, 0.76%.
Turning to `COc1ccccc1CCCN1C(=O)C(c2ccccc2)(c2ccccc2)N=C1N`, the inhibition came to 0.97%.
Same read-out and setting: the result for `O=C(NC1CCCCN(Cc2ccccc2O)C1)c1ccc(-c2ccccc2)cc1` (stereo not given) reads 2.62%; that for `Cc1cc(NC2CCN(Cc3ccccc3)CC2)nc(NCCCCc2ccccc2)n1`, 17.5%.
For `ON=C1CCc2cc(-c3[nH]c(-c4cccc(OCCNCc5ccc(F)cc5)c4)nc3-c3ccncc3)ccc21`, the inhibition was found to be 9.15%.
Same read-out and setting: the result for `COc1ccc2c(NN=Cc3cccc(F)c3)ccnc2c1` reads 2.22%.
Same read-out and setting: the result for `COc1ccc(NC(=O)C2c3ccccc3C(=O)N(C3CCCC3)C2c2cccs2)c(OC)c1` (stereo not given) reads -0.63%.
For `c1cc(CN2CCN(c3ccncc3)CC2)cc(-c2ccc(-c3nc4ccccc4[nH]3)cc2)c1`, the inhibition stood at 5.17%.
Regarding `Cc1ccc(CON2C(N)=NC(N)=NC2(C)C)c(Cl)c1.Cc1ccc(CON2C(N)=NC(N)=NC2(C)C)cc1Cl`, the inhibition is 4.84%.
Same read-out and setting: the result for `O=C(Nc1cccc(Cl)c1Cl)N1CCc2cc3nccc(N4CCN5CCC[C@H]5C4)c3cc21` reads 1.06%.
Still for that read-out and setting: the result for `CC(C)Cc1cn(-c2nc(-c3nc4ccccc4[nH]3)cs2)c2ccncc12` reads 6.3%; that for `COc1ccc(NC(=O)c2ccc3cc4ccccc4cc3c2)cc1N1CCN(C)CC1`, -0.55%.
On to `O=C(COc1ccccc1)NC1CCN(c2ccnc3cc(Cl)ccc23)C1` (stereo not given), for which the inhibition came out at 1%.
For the compound `O=C(/C=C/c1cccc(Br)c1)NCCCCCN1CCC(c2c[nH]c3ccccc23)CC1`, the inhibition is 2.1%.
For the compound `COc1cc(Cc2cnc3nc(N)nc(N)c3c2C)cc(OC)c1OC`, the inhibition stood at 1.49%.
As for `COc1ccc2ncc(F)c(CCN3CC(O)C(CNCc4ccc5ccccc5c4)C3)c2n1` (stereo not given), the inhibition came to 16.6%.
Consider `COCCN1CCN(Cc2ccc(-c3ccc(-c4nc5cc(F)ccc5[nH]4)cc3)cc2)CC1`, for which the inhibition amounted to 3%.
In the case of `CCCNC[C@@H](O)[C@H](Cc1ccccc1)NC(=O)c1cc2c3c(c1)c(CC)cn3CCS(=O)(=O)N2C`, the inhibition is 0.74%.
Same read-out and setting: the result for `CCN(CC)CCNC(=O)c1ccc(Nc2ncc([N+](=O)[O-])c(Nc3ccccc3OC)n2)cc1` reads 4.91%.
For `CCCCCCOc1ccc(/C(N)=N\Cc2ccccc2)c2c1CCCC2`, the inhibition is 3.36%.
Still for that read-out and setting: the result for `C[C@@H](C(=O)N1CCOCC1)N1CC[C@H](NS(=O)(=O)c2ccc3ccnc(N)c3c2)C1=O` reads -1.24%; that for `Cc1cccc2nc(-c3cccc(-c4cccc(NC(=O)Cc5c[nH]cn5)c4)c3)[nH]c12`, 2.27%.
Consider `CNC(=O)c1cnc(Nc2ccc(OCC(O)CN(C)C)cc2)nc1Nc1cccc([N+](=O)[O-])c1` (stereo not given), for which the inhibition was found to be 3.59%.
On the same count and under the same terms, the result for `O=C(/C=C/c1ccc(Cl)c(Cl)c1)NC1CCN(CCCNC(=O)c2cccc(Cl)c2)CC1` reads 6.03%; that for `CCOc1ccc(Nc2cc(C)nc(Nc3ccc(OCC)cc3)n2)cc1`, 2.01%; that for `O=C(Nc1cccc(-c2cccc(-c3ccc(F)cc3)n2)c1)c1ccc([N+](=O)[O-])o1`, 11.4%.
Same read-out and setting: the result for `COc1ccccc1C1CCN(C2CCC(NC(=O)/C=C/c3ccc(C(F)(F)F)cc3F)CC2)CC1` (stereo not given) reads 1.54%.
Still for that read-out and setting: the result for `Cc1cc(Nc2ccc(Cl)cc2)n2nc(C(F)(F)F)nc2n1` reads 0.17%.
